Laboratory results: PubChem BioAssay

Assay: small-molecule microarray binders of probe aNog, primary screen, biochemical, biotinylated probe, 635/667 nm fluorescence (AID 1115);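 further: probe is biotinylated aNog protein used at 0.15 µg/mL for 1 h at 4 C; z-score combines 667 nm fluorescence of each spot with its signal to noise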
Conditions: higher = more signal

| Structure (SMILES) | composite z-score |
| --- | --- |
| Cc1ccccc1C(O)C1C=CC2C(=O)N(c3ccccc3)C(=O)C2N1Nc1ccc(C(C)C)cc1 (configuration not stated) | 0.209 |
| CCS[C@H]1[C@@H](C(=O)O)[C@H](c2ccc(C)cc2)N(S(=O)(=O)c2ccc(C)cc2)[C@@H]1CC | 1.11 |
| COc1cc(NN2C(C(O)c3ccco3)C=CC3C(=O)N(c4ccccc4)C(=O)C32)cc(OC)c1OC (configuration not stated) | 0.133 |
| CNS(=O)(=O)c1ccc(C)cc1 | -0.138 |
| O=C1N(Cc2ccccc2)c2ccccc2[C@@H]2OC(c3ccc(OCCCO)cc3)=N[C@]12CCS(=O)(=O)c1ccccc1 | -0.807 |
| COc1cc2c(cc1O)C(C1CC1)N(Cc1sc3ccccc3c1Cl)CC2 (configuration not stated) | 0.173 |
| Oc1ccc2cc[n+](Cc3sc4ccccc4c3Cl)cc2c1 | -0.29 |
| CC(C)N1C(=O)C[C@@](C(=O)NCC(F)(F)F)(c2ccc([N+](=O)[O-])cc2)[C@H]1c1ccc(CO)cc1 | -0.368 |
| COCCCNC(=O)[C@@]1(C)c2ccccc2C(=O)N(C(C)C)[C@H]1c1ccc(CO)cc1 | -0.0247 |
| COCCOC(=O)N1C(=O)[C@@]2(c3cc(C#CCC(C(=O)OC)C(=O)OC)ccc31)[C@H](c1ccccc1OCCO)N1[C@H](c3ccccc3)[C@H](c3ccccc3)OC(=O)[C@H]1[C@@H]2C(=O)N1CCN(c2ncccn2)CC1 | 0.277 |
| CCOC(=O)[C@H]1C/C=C/C[C@H](C(=O)OCC)C(=O)O[C@H]2[C@@H](OC)O[C@H](CO)[C@@H](OC(=O)c3c(OC)cccc3OC)[C@@H]2OC1=O | 0.65 |
| C=C(COC)/C(=C/C[C@@H](OC(=O)c1ccncc1)c1ccc(CO)o1)c1cc(C(=O)OC)ccc1OC | -0.18 |
